Records with an inconclusive call do not appear. Calls of active or inactive are those of the source. Calls follow the shape of the dose curve; as a rule, active = well fitted curve in the direction sought with a large enough effect; inconclusive = small, poorly fitted or top-dose-only effect, or another doubt; inactive = no such curve, though single readings can be large or run the other way.

A short description of the test: qHTS screen for small molecules that inhibit ELG1-dependent DNA repair: SAR in Cell-Based Luciferin Counter Assay. As to conditions: cell-based luciferase counter-screen, luminescence; series mostly up to 45.7 µM. The text has this: Cancer cells divide rapidly compared to normal cells in the body. During cell division, cancer cells need to duplicate their genome by DNA replication. The failure of genome duplication leads to cancer cells' death. Therefore, inhibitors of DNA replication could specifically kill cancer cells. Based on this concept, many chemotherapeutic agents were developed and have been used to treat cancer patients. However, there are a limited number of agents available in the clinical setting, and some of those that do exist have low efficacy and severe side effects. Therefore, if we can find the compounds that effectively block DNA replication either by directly damaging DNA or by inhibiting other cellular mechanisms, the options for cancer treatment will be broadened. With this in mind, we developed a quantitative high-throughput ELG1-luciferase reporter gene assay. Small molecules that specifically block ELG1 function in response to DNA damage can be identified by monitoring the suppression of luciferase activity. Since ELG1 defines a pathway for repairing DNA damage, agents blocking ELG1 function can be used to sensitize cancer cells to chemotherapeutic agents whose mechanism of action involves the induction of DNA damage. This assays is a counterscreen, that is more specifically, a cell-based luciferase assay following treatment with putative ELG1 antagonists to eliminate luciferase enhancers/inhibitors NIH Molecular Libraries Probe Production Network [MLPCN] NIH Chemical Genomics Center [NCGC] MLPCN Grant: R03 MH092164 Assay Provider: Kyungjae Myung, NHGRI, NIH
3 uL of substrate reagent will be pipetted into each well in 1536-well white, solid-bottom plates using a FRD dispenser, followed by addition of 23 nL of DMSO or compounds by pintool. After compound addition, 1 µL of luciferase will be added into the wells. The plates will be read in a ViewLux CCD-based plate reader.
On to `CN(C)c1ccc(N=Nc2ccc(/C=C/c3ccnc4ccccc34)cc2)cc1`, for which the result was inactive.

Regarding `CNC(=O)c1cc(-c2cccs2)on1`, the outcome was inactive.

Consider `Oc1ccc(CCc2ccccc2F)c2cccnc12`, for which the call was inactive.

Consider `O=C(COc1ccccc1Cl)Nc1ccc(-c2nc3ccccc3s2)cc1`, for which the call was inactive.

As for `O=C(c1cc2ccccc2[nH]1)c1cc2cc(O)ccc2[nH]1`, the call was inactive.

In the case of `CC(=O)Nc1ccc(/C=C/c2sc3ccccc3[n+]2CCCCI)cc1`, the molecule was classed as inactive.

Turning to `Cc1csc(CNc2ncnc3ccc(-c4ccoc4)cc23)c1`, the outcome was inactive.

With `CN(C)c1ccc(/C=C2\C=Cc3ccccc32)c(F)c1`, the molecule was classed as inactive.

`COc1ccc(C2CC(c3c(O)cc(C)oc3=O)=NCCS2)c(OC)c1` (stereo not given): the outcome was inactive.

In the case of `O=C(Nc1ccccn1)c1sc2ccccc2c1Cl`, the molecule was called inactive.

For the molecule `COc1cccc2c1C(=O)/C(=C\c1ccc(N(C)C)cc1)C2`, the molecule was called inactive.

`O=C1/C(=C/c2ccc(O)c(O)c2)Oc2ccccc21`: the result was inactive.

As for `CN(C)N=Nc1ccc(/C=C2\C=Cc3ccccc32)cc1`, the molecule was classed as inactive.

Regarding `Cc1noc(C)c1-c1ccc2ncnc(NCc3ccc(F)c(F)c3)c2c1`, the molecule was classed as inactive.

Consider `COc1ccc(-c2cnc(-c3cccnc3)o2)cc1`, for which the molecule was classed as inactive.

On to `O=C(Cc1ccc(OCCCc2ccccc2)cc1)NO`, for which the molecule was called inactive.

Take `Oc1ccc(/C=C/c2c(F)cccc2F)c2cccnc12`: the result was inactive.

`COc1ccc(-c2coc3cc(O)cc(O)c3c2=O)cc1`: the result was inactive.

Consider `COc1cc2c(cc1OC)C1C(=O)c3c(cc4c(c3O)C=CC(C)(C)O4)OC1CO2` (stereo not given), for which the molecule was classed as inactive.

Take `Oc1cc2cc(-c3csc(-c4ccc(F)cc4)n3)cc3c2n1CCC3`: the outcome was inactive.

Turning to `O=c1[nH]c(=O)n([C@@H]2O[C@H](CO)[C@@H](O)[C@H]2O)cc1F`, the outcome was inactive.

Turning to `O=c1[nH]c(=O)n([C@@H]2C[C@H](O)[C@H](CO)O2)cc1C(F)(F)F`, the outcome was inactive.

Turning to `Cc1nc(Nc2nc3ccccc3o2)nc2c1CCCC2`, the call was inactive.

As to `N#Cc1ccc(-c2ccc(-c3nc4ccccc4c(=O)[nH]3)o2)cc1`, the molecule was classed as inactive.

On to `COc1ccc(-c2nc(-c3cccnc3)no2)cc1`, for which the molecule was classed as inactive.

As to `CC(=O)OCC1=C[C@H]2[C@@H]3C(C)(C)[C@]3(OC(C)=O)C[C@@H](C)[C@]2(O)[C@@H]2C=C(C)C(=O)[C@@]2(O)C1`, the call was inactive.

`COC(=O)Nc1nc2ccc(C(=O)c3cccs3)cc2[nH]1`: the molecule was classed as inactive.

In the case of `COc1ccc(C2=Nn3c(nnc3-c3ccccc3OC)SC2)cc1OC`, the result was inactive.

Turning to `CC(C)C(=O)SCCCCCCC(=O)Nc1nc(-c2ccccc2)cs1`, the molecule was called inactive.

As to `CCCC(=O)Oc1ccc2[nH]c(C(=O)c3cc4ccccc4[nH]3)cc2c1`, the outcome was inactive.

Regarding `COc1cccc([C@@H]2Oc3ccc(OC)cc3C(=O)[C@H]2OC(=O)NS(=O)(=O)c2ccc(C)cc2)c1`, the call was inactive.

For `c1cncc(CNc2ncnc3ccc(-c4ccoc4)cc23)c1`, the call was inactive.

With `CN(C)c1cccc(-c2nnc(N3CCC(C(N)=O)CC3)s2)c1`, the outcome was inactive.

As for `COc1ccccc1/C=C/c1nc2ccccc2o1`, the molecule was called inactive.

Regarding `NC(=O)C1CCN(c2cc(-c3ccc4c(c3)OCCCO4)ncn2)CC1`, the outcome was inactive.

As for `O=c1[nH]c(-c2ccc(-c3cccc(Cl)c3)o2)nc2ccccc12`, the result was inactive.

On to `O=C(/C=C/C#Cc1cccc(NS(=O)(=O)c2ccccc2)c1)NO`, for which the call was inactive.

As for `O=C(NC1CCCC1)c1cc(-c2cccs2)on1`, the call was inactive.

As to `COc1cccc2oc(-c3ccccc3)cc(=O)c12`, the molecule was called inactive.

`Cc1ccc2c(c1)C/C(=C/c1ccc(N(C)C)cc1)C2=O`: the molecule was classed as inactive.

The record behind these values is PubChem BioAssay AID686934 (National Center for Advancing Translational Sciences (NCATS), 2013).
